Measured values published in PubChem BioAssay AID488969 (Vanderbilt High Throughput Screening Facility, 2010).
In all, about 110,000 compounds were measured (“z-score”: median about -0.1, highest 2% from about 2 on). Shown is part of a subset that was picked to be rich in the highest values. Activity calls are given as the source filed them.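 The calls were made as follows: active = z-score in the third read window above 3 or below -3; inactive = the rest.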

biological target: Metabotropic glutamate receptor 8 (Rattus norvegicus) (UniProt P70579); assay: mGluR8 Gi/Go-coupled signaling modulation – cell-based, rat, thallium flux, HTS, primary screen (AID 488969); settings: HEK293 rat mGluR8, GIRK (G protein-gated inwardly rectifying potassium channel) thallium flux, FluoZin2; at 10 µM; stronger effect = higher value; submaximal glutamate (EC20) added with thallium
Sequence (P70579 whole entry, looked up): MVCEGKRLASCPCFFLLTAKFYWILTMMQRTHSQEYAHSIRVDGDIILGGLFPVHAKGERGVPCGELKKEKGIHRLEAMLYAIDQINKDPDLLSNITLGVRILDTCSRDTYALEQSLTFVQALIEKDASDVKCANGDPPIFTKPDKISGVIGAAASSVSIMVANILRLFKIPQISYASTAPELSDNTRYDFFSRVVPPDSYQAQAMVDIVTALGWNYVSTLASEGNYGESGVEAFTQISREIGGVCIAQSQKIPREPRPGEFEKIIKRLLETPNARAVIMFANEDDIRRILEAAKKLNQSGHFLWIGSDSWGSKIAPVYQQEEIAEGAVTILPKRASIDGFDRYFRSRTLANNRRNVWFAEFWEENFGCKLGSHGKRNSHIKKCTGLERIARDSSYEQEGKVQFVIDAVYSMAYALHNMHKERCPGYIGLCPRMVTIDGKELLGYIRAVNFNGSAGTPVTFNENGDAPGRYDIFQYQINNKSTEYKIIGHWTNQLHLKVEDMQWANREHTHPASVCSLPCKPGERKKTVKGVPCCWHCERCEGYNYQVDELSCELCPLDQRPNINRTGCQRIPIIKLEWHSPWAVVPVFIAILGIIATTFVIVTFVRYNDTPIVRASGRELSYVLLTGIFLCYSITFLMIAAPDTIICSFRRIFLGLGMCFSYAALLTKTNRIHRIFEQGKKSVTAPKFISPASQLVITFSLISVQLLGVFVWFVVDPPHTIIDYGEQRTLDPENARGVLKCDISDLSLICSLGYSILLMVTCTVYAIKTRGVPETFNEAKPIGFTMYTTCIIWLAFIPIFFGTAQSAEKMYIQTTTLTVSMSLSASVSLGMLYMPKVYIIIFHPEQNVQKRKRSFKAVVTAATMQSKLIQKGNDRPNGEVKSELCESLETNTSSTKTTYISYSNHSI

Structure (SMILES) | z-score
O=C(O)CCC(=O)NC1CCCCCCC1 | 3.34 (active)
N/C(=N\OC(=O)c1ccc(Br)cc1)c1ccccc1 | -0.37
Cc1nn(-c2ccccc2)c(N2CCCC2)c1/C=N/NC(=S)Nc1ccccc1F | 2.42
CN(C(=O)c1ccccn1)c1nnc(-c2ccccn2)s1 | 2.29
Cc1csc(N(C(=O)c2ccc(S(=O)(=O)N(C)C)cc2)c2ccccc2)n1 | 0.4
CCCCCOc1ccc(Br)cc1/C(C)=N/NC1=NCCN1 | 1.05
Cc1ccccc1C(=O)NNC(=S)NC(=O)COc1ccccc1 | 4.25 (active)
CCC1CCCCN1C(=O)CSc1nc2c([nH]c3ccccc32)c(=O)n1C (centres undefined) | 0.357
Cc1ccc(C(=O)COC(=O)c2n[nH]c(=O)c3ccccc23)cc1 | -0.454
Cc1cccc(OCC(=O)Nc2nc3ccc([N+](=O)[O-])cc3s2)c1C | -0.12
CCCCn1c(-c2csc3c2CCCC3)n[nH]c1=S | 6.19 (active)
S=C(N/N=C/c1ccccc1Cl)Nc1ccccc1 | 6.51 (active)
CCOC(=O)Cn1c(=N)n(CCOc2ccc3ccccc3c2)c2ccccc21 | 1.25
Cc1ccc(Cc2cnc(NC(=O)c3ccco3)s2)cc1 | -0.555
CC(C)C(=O)Nc1ccc(NC(=O)c2cc3ccccc3o2)cc1 | -0.885
Oc1c(C=Nc2cccnc2)sc2ccccc12 | -0.313
Cc1ccc(C(=O)NC(=S)Nc2ccc(NC(=O)c3cccc(Cl)c3)cc2)cc1 | -0.278
Cn1c(N2CCOCC2)nc2c1c(=O)n(Cc1ccc(Cl)cc1)c(=O)n2C | -0.42
O=C(N/N=C/c1ccc2cccc(OCc3ccccc3)c2n1)c1ccc(Cl)cc1 | 0.327
Cc1cc(C(=O)N/N=C/c2ccc(-c3ccccc3Cl)o2)n[nH]1 | -0.496
O=S1(=O)CC(N2CCOCC2)c2ccccc21 (centres undefined) | -0.0158
N#C/C(=C\c1ccc(-c2cccc(C(F)(F)F)c2)o1)C(=O)Nn1cnnc1 | -0.113
COc1ccc2nc(NC(=O)CN3CCN(C)CC3)sc2c1 | 0.194
CCN(CC)CCN(Cc1cc2cc(C)ccc2[nH]c1=O)C(=S)NCc1ccco1 | 0.381
Cc1ccc(NC(=O)COC(=O)CNC(=O)c2ccc(Br)cc2)c(C)c1 | -0.336
COc1cc(C)c(S(=O)(=O)Nc2ccc(CC(=O)O)cc2)cc1C | 2.01
O=C(OCCN1C(=O)c2cccc3c(N4CCOCC4)ccc(c23)C1=O)c1ccc(Cl)cc1Cl | -0.884

Structure (SMILES) | z-score
COC(=O)c1ccc(/C=N/N2CCN(Cc3ccc(C)cc3C)CC2)cc1 | 2.42
CC1CCN(C(=S)NC2CCCCC2)CC1 | -0.176
CCCN1CNC(=S)N(CC2CCCO2)C1 (centres undefined) | 0.136
CC(=O)c1cccc(S(=O)(=O)NCC2CCCCC2)c1 | 0.0227
CCOc1ccc(C(C)=O)cc1COC(=O)C1=COCCO1 | -1.15
COc1cccc(NC(=O)CCSc2ccc3ccccc3n2)c1 | -0.0656
O=C1C2C3C=CC(CC3)C2C(=O)N1/N=C/c1ccccc1O (centres undefined) | -0.187
Cc1ccc(NC(=O)Cc2c(Cl)cccc2Cl)cc1S(=O)(=O)N(C)C | 1
NC(=O)CSc1nnc(-c2ccc(S(=O)(=O)N3CCCC3)cc2)o1 | -0.271
CCOC(=O)c1cnc(SCC(=O)Nc2cc(OC)cc(OC)c2)nc1N | 0.341
O=S(=O)(Nc1ccc2nc(C(F)(F)F)[nH]c2c1)c1ccccc1 | 4.74 (active)
Cc1ccc(C(=O)NCCNc2ccc(Cl)cc2[N+](=O)[O-])o1 | -0.083
COC(=O)NC(=S)Nc1ccc(Oc2ccc(Cl)cc2)c(Cl)c1 | 1.29
Nn1c(SCc2cccc3ccccc23)nnc1-c1ccco1 | 0.217
COCCN(C(=O)COc1ccccc1)c1nnc(-c2cccnc2)s1 | -0.132
CCCCN(CCCC)S(=O)(=O)c1ccc(C(=O)Nc2nnc(COC)o2)cc1 | 1.03
COc1ccc(C2CC(c3ccc(Br)cc3)Nc3nc(N)nn32)cc1 (centres undefined) | 1.67
OC(CNCC1CCCO1)Cn1c2ccc(Cl)cc2c2cc(Cl)ccc21 (centres undefined) | 0.381
COc1ccc(C(=O)NN=C(Cc2ccccc2)Cc2ccccc2)cc1OC | -0.165
CN(C)CC(O)COc1ccc(-c2ccc(C#N)cc2)cc1 (centres undefined) | 2.48
Cc1cc(C)cc(NS(=O)(=O)c2ccc(NC(=S)Nc3ccccc3)cc2)c1 | 9.02e-05
CC(/C=N/NC(=O)c1ccncc1)=C\c1ccccc1 | 0.474
C=CCNC(=O)C1CC(=O)N(c2ccc(OCC(=O)Nc3ccc(C)cc3)cc2)C1 (centres undefined) | 0.104
O=C(Cc1cccs1)NNC(=S)NC(=O)c1ccccc1 | 0.646
O=C(CSc1ncn[nH]1)Nc1nc(-c2ccccc2)cs1 | 0.0129
CCN(CC)CCN1C(=O)c2oc3ccccc3c(=O)c2C1c1ccc(F)cc1 (centres undefined) | 4.39 (active)
O=c1c2ccccc2[nH]c(=S)n1C1CCCCC1 | 12.5 (active)
